Hsp90 block – displaces geldanamycin probe from tumor Hsp90; P07900; 0.35% of 64,000 active; NCI-N417 lysate Hsp90, Cy3B-geldanamycin FP displacement; inhibition, % at 30 µM;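 active = inhibition above 50%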
DUSP1 inh – human dual specificity phosphatase 1 inhibition; P28562; recombinant MKP-1, OMFP hydrolysis fluorescence; inhibition, %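 (compounds tested at a single concentration somewhere between 10 and 100 µM)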; 0.15% of 65,000 active; AID 374;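 active = inhibition above about 50%, limit read from the data; inconclusive = inhibition over screen mean plus 3 SD, below that limit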
BAP1 inh – inhibitors of human BAP1 deubiquitinase; recombinant BAP1, Ub-AMC hydrolysis fluorescence kinetic; stronger effect = lower value; calls only at 20 µM; 0.48% of 72,000 active; Q92560;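 active = activity remaining at or below 50% of control, provided the compound also passes the data quality filters; inactive = the rest, including low values that fail the filters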
Target sequence (Q92560 whole entry, looked up): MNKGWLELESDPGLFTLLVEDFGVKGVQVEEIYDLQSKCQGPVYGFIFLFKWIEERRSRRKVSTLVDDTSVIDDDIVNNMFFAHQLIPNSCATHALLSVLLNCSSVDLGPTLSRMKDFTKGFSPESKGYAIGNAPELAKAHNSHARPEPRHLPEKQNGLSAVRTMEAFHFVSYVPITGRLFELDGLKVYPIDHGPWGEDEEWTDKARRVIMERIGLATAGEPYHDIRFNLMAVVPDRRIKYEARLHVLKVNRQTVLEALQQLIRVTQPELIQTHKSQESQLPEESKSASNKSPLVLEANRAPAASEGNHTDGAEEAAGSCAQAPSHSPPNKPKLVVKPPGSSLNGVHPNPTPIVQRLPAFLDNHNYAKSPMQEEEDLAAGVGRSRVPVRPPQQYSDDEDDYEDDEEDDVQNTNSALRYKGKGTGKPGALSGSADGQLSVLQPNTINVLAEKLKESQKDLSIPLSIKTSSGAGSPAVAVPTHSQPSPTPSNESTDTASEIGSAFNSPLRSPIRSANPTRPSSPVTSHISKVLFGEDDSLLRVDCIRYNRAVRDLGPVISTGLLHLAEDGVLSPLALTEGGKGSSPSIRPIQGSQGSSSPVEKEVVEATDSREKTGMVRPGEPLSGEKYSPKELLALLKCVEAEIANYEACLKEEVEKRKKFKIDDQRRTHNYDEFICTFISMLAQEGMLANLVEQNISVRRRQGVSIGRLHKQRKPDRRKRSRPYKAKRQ
Cdc25B block – inhibitors of human Cdc25B phosphatase; P30305; recombinant Cdc25B, OMFP fluorescence Ex485/Em525; inhibition, %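 (compounds tested at 10 µM final in the well)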; 0.1% of 65,000 active; in the data active = inhibition above about 50%
BAP1 inh confirm – confirmation of human BAP1 enzyme inhibitors; shares compounds with BAP1 inh; % of control activity, % at 20 µM; purified BAP1, Ub-ethyl ester hydrolysis, HPLC; stronger effect = lower value; 8% of 310 active;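 active = percent of control activity at or below 60%; inconclusive = HPLC trace unusable from injection failure or solvent front hiding peaks; inactive = the rest, plus ubiquitin peak ratio over a set limit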
Large screens that a line does not name were inactive (follow-up assays come after a bar, where shown). Sampled rows, rich in hits. Any-hit rate of the full collection: about 1%.

O=C(C1CCN(c2nnc(-n3cccc3)s2)CC1)N1CCOCC1	none
CCCC(c1nnnn1CC(=O)OCC)N(Cc1cc2c(C)cc(C)cc2[nH]c1=O)C1CCCC1 (centres undefined)	BAP1 inh active | BAP1 inh confirm inactive
c1ccc2c(-c3nc(C4CCCCC4)no3)cc(-c3ccncc3)nc2c1	BAP1 inh active | BAP1 inh confirm inactive
CC1CCN(S(=O)(=O)c2ccc(NC(=O)Cn3nnc(-c4ccccc4F)n3)cc2)CC1	BAP1 inh active | BAP1 inh confirm inactive
COC(=O)C1=C(C)NC(=O)NC1c1cc(Cl)ccc1OC (centres undefined)	BAP1 inh active | BAP1 inh confirm inactive
O=c1[nH]c2cc3c(cc2cc1CN(Cc1cccs1)Cc1nnnn1Cc1ccco1)OCCO3	none
O=C(O)CCC(=O)Nc1ccc(-c2cn3ccccc3n2)cc1	none (no result: Hsp90 block, DUSP1 inh, Cdc25B block)
Cc1nc(Nc2cccc(C(F)(F)F)c2)nc2c1C(=O)CC(C)C2 (centres undefined)	BAP1 inh active | BAP1 inh confirm inactive
Cc1ccc(S(=O)(=O)C(C#N)c2nc3ccccc3nc2N2CCCCC2)cc1 (centres undefined)	none
CN(C)c1ccc(C2SCCN2C(=O)c2cc3ccccc3oc2=O)cc1 (centres undefined)	none (no result: Hsp90 block, DUSP1 inh, Cdc25B block)
Cc1ccc2[nH]c(=O)c(CN(Cc3ccc4c(c3)OCO4)Cc3nnnn3Cc3ccco3)cc2c1	BAP1 inh active | BAP1 inh confirm inactive
Cc1cccc(-c2cc3nc4c(c(N5CCC6(CC5)OCCO6)n3n2)CCCC4)c1	none (not shown: BAP1 inh)
O=c1[nH]c2ccc(Cl)cc2c(-c2ccccc2)c1N1CCN(c2ccccn2)CC1	BAP1 inh active | BAP1 inh confirm inactive
COc1ccc(C2C(C(C)=O)=C(C)N=c3s/c(=C\c4ccco4)c(=O)n32)c(OC)c1 (centres undefined)	BAP1 inh active | BAP1 inh confirm inactive
CCCCCSc1nc2c(cnn2-c2ccccc2)c(=O)[nH]1	BAP1 inh active | BAP1 inh confirm inactive
Cc1cccc2cc(CN(Cc3cccs3)Cc3nnnn3Cc3ccccc3)c(=O)[nH]c12	BAP1 inh active | BAP1 inh confirm inactive
Cc1ccc(NC(=O)c2cnc3scc(C)n3c2=O)c(C)c1	BAP1 inh active | BAP1 inh confirm inactive
O=C(NC1CCCCCC1)c1c(O)c2ccccc2[nH]c1=O	none
CCOC(=O)c1c(NC(=O)CSc2nnc(C)c(=O)[nH]2)sc2c1CCN(C)C2	none (no result: Hsp90 block, DUSP1 inh, Cdc25B block)
Cc1cccc(-c2cc3nc4c(c(N5CCOCC5)n3n2)CCCC4)c1	BAP1 inh active | BAP1 inh confirm inactive
Cc1cc(NS(=O)(=O)c2ccc(NC(=O)c3cnc4scc(C)n4c3=O)cc2)nc(C)n1	BAP1 inh active | BAP1 inh confirm inactive
Cn1c(-c2c(N)n(C3CCCC3)c3nc4ccccc4nc23)nc2ccccc21	BAP1 inh active | BAP1 inh confirm inactive
CCOC(=O)c1c(NC(=O)c2nn(CC)cc2Br)c(C#N)nn1-c1ccccc1	BAP1 inh active | BAP1 inh confirm inactive
CCCC(=O)N1CCN(c2ccc(C(=O)CC)cc2F)CC1	none (no result: Hsp90 block, DUSP1 inh, Cdc25B block)
CCOC(=O)N1CCC(NC(=O)c2cn(-c3ccc(OC)cc3)c(=O)c3ccccc23)CC1	none
CCCn1c2c(c(O)c(C(=O)Nc3ccc(C)cn3)c1=O)CCCC2	none
CCCn1c2c(c(O)c(C(=O)Nc3ncccc3C)c1=O)CCCC2	BAP1 inh active | BAP1 inh confirm inactive
CC(=O)Nc1nc2ccc(N)cc2s1	none (no result: Hsp90 block, DUSP1 inh, Cdc25B block)
CCC(=O)Nc1c(C#N)c2nc3ccccc3nc2n1-c1ccc(C)cc1	none
COc1cc(C2NC(=O)NC(C)=C2C(=O)OCCC#N)ccc1O (centres undefined)	none (no result: Hsp90 block, DUSP1 inh, Cdc25B block)
CCCCCCn1c(SCCCC)nc2c1c(=O)[nH]c(=O)n2C	BAP1 inh active | BAP1 inh confirm inactive
CCc1ccc2[nH]c(=O)c(CN(Cc3ccccc3)Cc3nnnn3Cc3ccco3)cc2c1	DUSP1 inh inconclusive, BAP1 inh active | BAP1 inh confirm inactive
COc1cccc(NC(=O)c2ccccc2-c2nc(-c3ccc(Cl)cc3)no2)c1	BAP1 inh active | BAP1 inh confirm inconclusive
O=C(COc1ccc(Cl)cc1)Nc1nnc(-c2ccc3c(c2)CCCC3)o1	BAP1 inh active | BAP1 inh confirm inactive
CCCCn1c2c(c3ccccc31)CCc1nonc1-2	BAP1 inh active | BAP1 inh confirm 51
CNC(=O)C(O)C(O)C(=O)NC (centres undefined)	none (no result: Hsp90 block, DUSP1 inh, Cdc25B block)
Cc1c(N2C(=O)c3ccc4c5c(ccc(c35)C2=O)CC4)c(=O)n(-c2ccccc2)n1C	BAP1 inh active | BAP1 inh confirm inactive
COC(=O)c1cc(NC2c3ncccc3C(=O)N2Cc2ccccc2)cc(C(=O)OC)c1 (centres undefined)	none
COc1cccc(NC(=O)CSc2nnc(COc3ccc4c(c3)CCCC4)o2)c1	none
C=CCn1c(CCNC(=O)c2ccccc2F)nnc1SCC(=O)Nc1nc(C)cs1	BAP1 inh active | BAP1 inh confirm inactive
Cc1ccc(O)c(N=CC2=C(O)c3ccccc3C2=O)c1	BAP1 inh active | BAP1 inh confirm inactive
NS(=O)(=O)c1ccc(CNC(=O)NC23CC4CC(CC(C4)C2)C3)cc1	BAP1 inh active | BAP1 inh confirm inactive
Cc1cc(C)c2oc(-c3ccc(C)c(NC(=O)c4cccc(F)c4)c3)nc2c1	none (no result: Hsp90 block, DUSP1 inh, Cdc25B block)
CC(C)Cn1c2c(c(O)c(C(=O)Nc3nccs3)c1=O)CCCC2	BAP1 inh active | BAP1 inh confirm inactive
C=CCn1c(CNC(=O)c2ccccc2C)nnc1SCC(=O)NC1CCCC1	none
O=C(NCC1CCCO1)c1c(O)c2ccccc2[nH]c1=O (centres undefined)	BAP1 inh active | BAP1 inh confirm inactive
CC12CCC(C(=O)N3CCCC3)(CC1=O)C2(C)C (centres undefined)	none (no result: Hsp90 block, DUSP1 inh, Cdc25B block)
Cc1nc2ccc(NC(=O)NCc3ccco3)cc2s1	none
Cc1c(N)c(=O)n(-c2ccccc2)n1C	none (no result: Hsp90 block, DUSP1 inh, Cdc25B block)
Brc1ccc(-c2nnc3n2CCC3)cc1	none (no result: Hsp90 block, DUSP1 inh, Cdc25B block)
Cc1cc(OCC(O)CN2CCN(c3ccc(F)cc3)CC2)cc(C)c1Cl (centres undefined)	none (no result: Hsp90 block, DUSP1 inh, Cdc25B block)
O=C(Nc1nnc(-c2ccco2)s1)C1CCN(S(=O)(=O)c2ccc(Cl)cc2)CC1	BAP1 inh active | BAP1 inh confirm inconclusive
CCOC(=O)c1oc2cc(O)cc(C)c2c(=O)c1-c1cscn1	none
COC(=O)c1ccc(NC(=O)CSc2nnc(COc3ccc4c(c3)CCCC4)o2)cc1	BAP1 inh active | BAP1 inh confirm inactive
Cc1cccc(NC(=O)c2cnc3scc(C)n3c2=O)c1	none
CC(C)CC(C(=O)Nc1ccccc1C(F)(F)F)N1C(=O)c2ccccc2C1=O (centres undefined)	none (no result: Hsp90 block, DUSP1 inh, Cdc25B block)
Cc1cccc(C)c1NC(=O)Cn1nnc(-c2ccc(N3CCOCC3)cc2)n1	BAP1 inh active | BAP1 inh confirm inactive
COc1cccc(Cn2c(C3CC3)nc3ccc(NC(=O)c4ccco4)cc3c2=O)c1	BAP1 inh active | BAP1 inh confirm inactive
Cc1cc(C)c2cc(CN(Cc3ccc4c(c3)OCO4)Cc3nnnn3Cc3ccco3)c(=O)[nH]c2c1	none
O=C(C1CCN(c2nnc(-n3cccc3)s2)CC1)N1CCN(c2cccc(C(F)(F)F)c2)CC1	BAP1 inh active | BAP1 inh confirm inactive

Source: PubChem
